The full ranking holds about 35,000 sequences; the median of “fluorescence intensity (a.u.)” is about 10,000, and the highest 2% start at about 52,000. This excerpt belongs to a sample that is enriched for the highest values.
molecular target: T1, OsWOX13 (Oryza sativa, UniProt Q5QMM3 1-267); experiment: protein-binding microarray (RPBM); PBS, 2% BSA, 51.3 ng/ul salmon testes DNA, 50 uM zinc acetate, 200 nM TF, 25 C, 1 h; high values mean tight binding; settings: protein: recombinant; tags: N-terminal polyhistidine and DsRed monomer fusion (pET32a); label: CyDye5-dUTP incorporated in the synthesized complementary strand; 3' TTTTT single-stranded linker to array surface; dsDNA, one strand shown
T1 sequence: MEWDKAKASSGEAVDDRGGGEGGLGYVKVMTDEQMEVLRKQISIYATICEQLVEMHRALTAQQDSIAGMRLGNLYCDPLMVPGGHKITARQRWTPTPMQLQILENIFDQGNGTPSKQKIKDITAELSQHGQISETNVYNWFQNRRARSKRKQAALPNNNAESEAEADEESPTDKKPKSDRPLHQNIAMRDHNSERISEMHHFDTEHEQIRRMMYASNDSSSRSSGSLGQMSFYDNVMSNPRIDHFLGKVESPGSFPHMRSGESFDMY
Outline: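 The binding signal for each feature is its fluorescence intensity in arbitrary units. An Axon 4000B scanner was used to read a custom Agilent array that had been made double-stranded with Cy5-dUTP primer extension, blocked with 2% BSA, incubated at 25 °C for 1 h with 200 nM protein in PBS, 2% BSA, salmon testes DNA and 50 µM zinc acetate, and washed. The protein was an N-terminal polyhistidine–DsRed transcription factor fusion from E. coli BL21-CodonPlus, purified on Ni–NTA.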

| Sequence | binding signal |
| --- | --- |
| CCTAATAATTAATTAATGATGCACGAGGGATTATCCAACTCGGAGTCACCTAGTGCAG | 53200 fluorescence intensity (a.u.) |
| ATTTATAAATTGATTTGGAGCACAGATCGATACGTGCAGACGGAGTCACCTAGTGCAG | 53400 fluorescence intensity (a.u.) |
| ATAAATAAATACTCTAATTGCAAGCAACCAACGTCCCAACCGGAGTCACCTAGTGCAG | 5780 fluorescence intensity (a.u.) |
| ATTGTTGCTGCTGCTGGATTGATTAGTGGTTAAGCAGATTCGGAGTCACCTAGTGCAG | 5320 fluorescence intensity (a.u.) |
| ATATTTGATTAGATCGGTAATGGATGGCTATAACGTATGCCGGAGTCACCTAGTGCAG | 58500 fluorescence intensity (a.u.) |
| CATATCCCATTTGCCAATCACACCCTGAGAGTATGTATATCGGAGTCACCTAGTGCAG | 6560 fluorescence intensity (a.u.) |
| TCTAATTTCTTCCCTTGCAGATTGATCTTGTTAGTGAGCCCGGAGTCACCTAGTGCAG | 20700 fluorescence intensity (a.u.) |
| CTAATCTAATCATCGGATTAGGAAATAAGTAAGCAAACAACGGAGTCACCTAGTGCAG | 6880 fluorescence intensity (a.u.) |
| GTAGATCAATTTCCTTAACCGAATATAGCAAGAATCCGACCGGAGTCACCTAGTGCAG | 3270 fluorescence intensity (a.u.) |
| ATAAGTTAATTTAAATAAATGGAGTAGAATATTATGATAGCGGAGTCACCTAGTGCAG | 26300 fluorescence intensity (a.u.) |
| CAAATATATTATAAAATTGCATTTAATAAAACTTATTTGGCGGAGTCACCTAGTGCAG | 3450 fluorescence intensity (a.u.) |
| TAGAAGATAGATTGATTGATTGATATATACTATCTCTATACGGAGTCACCTAGTGCAG | 52600 fluorescence intensity (a.u.) |
| GCCTAATTAATCCGTCATTAGCAAATGTTTATTGTAGCACCGGAGTCACCTAGTGCAG | 38200 fluorescence intensity (a.u.) |
| GAGTGGTAAATAATTAATTATTACATATTTGTATAAATCGCGGAGTCACCTAGTGCAG | 22800 fluorescence intensity (a.u.) |
| GCTTGATGACCAAGTATATATAAACATGTCAGTGATTATTCGGAGTCACCTAGTGCAG | 5670 fluorescence intensity (a.u.) |
| ACCCTTGATTTACTTGATAATTTGTTATATGTCCCCATCCCGGAGTCACCTAGTGCAG | 49800 fluorescence intensity (a.u.) |
| TCGCTAATAAATCATATGATGTCATGGGCCCGAGACATCTCGGAGTCACCTAGTGCAG | 3380 fluorescence intensity (a.u.) |
| AACTTATAAATTGATTTATAAGTCTAAATAAAGAGGCACCCGGAGTCACCTAGTGCAG | 55800 fluorescence intensity (a.u.) |
| GTGTAATTACACTACGATTGTACTGTAATTACATCTGTCACGGAGTCACCTAGTGCAG | 29900 fluorescence intensity (a.u.) |
| TTTTATTAACTGTAAACGTCACATGTTCTGTCATACGCGTCGGAGTCACCTAGTGCAG | 5270 fluorescence intensity (a.u.) |
| TACAATTGATTATGTAAAGTTTGTGTCTTGTACTAGAGGGCGGAGTCACCTAGTGCAG | 43900 fluorescence intensity (a.u.) |
| TCCATTTATCCCGATAATTTGTACTACATTTGTATAGGCCCGGAGTCACCTAGTGCAG | 5670 fluorescence intensity (a.u.) |
| ATACTTGATTTAAAATGAAAACATAGACAAATGTATGGTACGGAGTCACCTAGTGCAG | 23800 fluorescence intensity (a.u.) |
| AAATGAGATGACAATGATGATGATGATGGTTTCATCACCCCGGAGTCACCTAGTGCAG | 4620 fluorescence intensity (a.u.) |
| ATTACATACCTGATTGAGTTGGTACTACAAGGCAGGGAGCCGGAGTCACCTAGTGCAG | 16400 fluorescence intensity (a.u.) |
| GCTAATTATAGTTTAATTAGGCTTAATAAATTTACAGTTTCGGAGTCACCTAGTGCAG | 42300 fluorescence intensity (a.u.) |
| GATTGATTTGATTGATTGCTTGATTGGTTAATTGGTTGATCGGAGTCACCTAGTGCAG | 51600 fluorescence intensity (a.u.) |

| Sequence | binding signal |
| --- | --- |
| AATATATGGATAATTGTACTAGATTATCCTATTTCATACACGGAGTCACCTAGTGCAG | 6460 fluorescence intensity (a.u.) |
| CCGTTGGATTGGAATCGGAGGGCCTACAATGACTGAGTGCCGGAGTCACCTAGTGCAG | 5860 fluorescence intensity (a.u.) |
| ATGGACTATTAAATTGACTATAAATGATTTGGAGCTAGTACGGAGTCACCTAGTGCAG | 22200 fluorescence intensity (a.u.) |
| AGTGATTAGTGAAGCAAAGGAAGACGACGAGTGACACGAGCGGAGTCACCTAGTGCAG | 21900 fluorescence intensity (a.u.) |
| TATATATATATATATATATATATACCCACGTGAGGACGTACGGAGTCACCTAGTGCAG | 31500 fluorescence intensity (a.u.) |
| GCATAACTAATTGTTGTTGCACATATTTTCTTTATAAAGCCGGAGTCACCTAGTGCAG | 15500 fluorescence intensity (a.u.) |
| TATAGTGCAGATTTTGAAATTGATGAGTGCACGTTTGGGCCGGAGTCACCTAGTGCAG | 6560 fluorescence intensity (a.u.) |
| TGCATAAGTGTTAAATTGACAGCCACTTGGTCTGTTCGTTCGGAGTCACCTAGTGCAG | 21700 fluorescence intensity (a.u.) |
| AATCAATTTAATAATTGATTAAACAGAGCAAATTTTAGCTCGGAGTCACCTAGTGCAG | 65100 fluorescence intensity (a.u.) |
| GATCGATTTGGTTTTGTTGATTTGATCTGGCCGGACAAGGCGGAGTCACCTAGTGCAG | 3980 fluorescence intensity (a.u.) |
| TTTTATAATTCGATGACAAATTGAGAGACCTTGGGTGTACCGGAGTCACCTAGTGCAG | 13200 fluorescence intensity (a.u.) |
| TAAAATTGAAAATTTGATTGAAATTGGAACGATGTGATGGCGGAGTCACCTAGTGCAG | 64500 fluorescence intensity (a.u.) |
| TAGATACGAAAATTAATTGGAATTTTGGATTTGGATGGGACGGAGTCACCTAGTGCAG | 24500 fluorescence intensity (a.u.) |
| AGCCAATCAGAATCCAAATAAAACATTCTTGCAGCAGGCGCGGAGTCACCTAGTGCAG | 15900 fluorescence intensity (a.u.) |
| TACTTTGATTTGCACACAATCAAATGTACAGTAGTACATGCGGAGTCACCTAGTGCAG | 28500 fluorescence intensity (a.u.) |
| ATTATACTATGATTGTACTGTAATTACATCTGTCAAATTTCGGAGTCACCTAGTGCAG | 24500 fluorescence intensity (a.u.) |
| AATTAAATTTTAACTATTAATATTATATTTTATAAATATTCGGAGTCACCTAGTGCAG | 6480 fluorescence intensity (a.u.) |
| GTGATTGATGTAAATGCCTTAACGGTCCAGCACCTCAGCTCGGAGTCACCTAGTGCAG | 61200 fluorescence intensity (a.u.) |
| TATATATGAGCTATTAGATTGGCTATGGATGAATTGGAGCCGGAGTCACCTAGTGCAG | 4900 fluorescence intensity (a.u.) |
| AACATGGAGAATATGCTAATTAGTAAAACATGTTGAAGTGCGGAGTCACCTAGTGCAG | 3290 fluorescence intensity (a.u.) |
| ACAGATTGAGAGGGAGCTCAGGGAACCAGTCTCACAAAATCGGAGTCACCTAGTGCAG | 8100 fluorescence intensity (a.u.) |
| ATGAGCCTAACCATTTCTAGTGTTACTTACTCCATTTCAGCGGAGTCACCTAGTGCAG | 64200 fluorescence intensity (a.u.) |
| CTCCGGTTTAATTTTAATTGATGTTTTGGACAATGGCACGCGGAGTCACCTAGTGCAG | 44900 fluorescence intensity (a.u.) |
| ACCTTCACTTGATTGCTGGTGGTAGTAGTAGTAGTAGTACCGGAGTCACCTAGTGCAG | 21700 fluorescence intensity (a.u.) |
| TCTGACCTGAAAGTCTCAATCAGACAGCTTTCGAAAAGGACGGAGTCACCTAGTGCAG | 4260 fluorescence intensity (a.u.) |
| ATATGATTATGTGATAATGTTTGAGAGTACAAACAAATGACGGAGTCACCTAGTGCAG | 19000 fluorescence intensity (a.u.) |
| ACAAAATAAAATGATGGGCATTTTCTTCAGTTACAATTTCCGGAGTCACCTAGTGCAG | 3910 fluorescence intensity (a.u.) |
